# Measured values published in PubChem BioAssay (NCATS).
# “And” between values parts separate entries of the source, which are not always exact repeats. Equal values may be shown once. Results filed as inconclusive are left out. A call without a number means that no potency is given here. Where a structure was tested more than once in an assay, its records may differ in their call. The source made the active and inactive calls. Unless noted, the call rests on the fitted dose curve; in most records, active means well fitted curve in the direction sought with a large enough effect; inconclusive means small, poorly fitted or top-dose-only effect, or another doubt; inactive means no such curve, though single readings can be large; an effect the other way counts as inactive or inconclusive.
# What was measured:
# [1] = Cytometric Cell-Based qHTS for Inhibitors of the mTORC1 Signaling Pathway in MEF (Tsc2-/-, p53-/-) Cells (AID 2660);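 further: percent of cells above a phospho-rpS6 to PI ratio cutoff in each well; series mostly up to about 38 µM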
# In short: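 Tsc2-/-, p53-/- MEFs (empty vector) exposed to compound 24 h at 37 C, fixed, stained with Alexa-488 anti-phospho-rpS6 Ser235/236 and propidium iodide. Acumen laser scanning; phospho-S6/PI ratio thresholded against 7.5 nM rapamycin, reported as % positive cells.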
# [2] = High Content Imaging Cell-Based qHTS for Inhibitors of the mTORC1 Signaling Pathway in MEF (Tsc2-/-, p53-/-) Cells (AID 2666);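 further: percent of cells scored positive for phospho-rpS6 Ser235/236 immunostaining by imaging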
# In short: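 Read-out: % positive cells per well, with thresholds from highest- and lowest-signal wells, based on phospho-rpS6 (Ser235/236) intensity normalized to Hoechst nuclear stain. Cells: Tsc2-/-, p53-/- MEFs carrying empty vector; compound 24 hrs, 37 degree Celsius.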
# [3] = High Content Imaging Cell-Based qHTS for Inhibitors of the mTORC1 Signaling Pathway in MEF Cells (AID 2667); further: potency means the concentration at half of the fitted maximal effect
# In short: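 MEF (Tsc2-/-, p53-/-, WT Tsc2 re-expressed); cpd 24 h, 37 °C; PFA fix; Alexa-488 anti-p-rpS6 Ser235/236, PI, Hoechst; IN Cell imaging; Hoechst/Alexa-488 intensity ratio; % active cells, thresholds set from rapamycin and DMSO wells.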
# [4] = Cytometry Cell-Based qHTS for Inhibitors of the mTORC1 Signaling Pathway in MEF cells (AID 2668);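 further: Tsc2-/- p53-/- mouse embryonic fibroblasts stably re-expressing wild-type Tsc2; percent cells positive for phospho-rpS6 Ser235/236 relative to propidium iodide stain; series mostly up to about 38 µM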
# In short: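 MEFs (Tsc2-/-, p53-/- stably expressing WT Tsc2) treated 24 h at 37 degree Celsius, fixed, stained with Alexa-488 anti-phospho-rpS6 Ser235/236 and propidium iodide; Acumen laser scanning. Reported as % positive cells, phospho-S6 normalized to PI.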
# [5] = Validation screen for inhibitors of Lassa infection (AID 463096; calls by dose curve)
# [6] = Validation screen for small molecules that induce DNA re-replication in MCF 10A normal breast cells (AID 463097); further: nearly all actives have a fitted effect of over 60% in size; further: potency means the concentration at half of the fitted maximal effect
# In short: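 MCF 10A cells exposed to compound 48 hr at 37 C, 5% CO2, then Hoechst-stained 40 min. Laser-scanning imaging of nuclear DNA content (405 nm ex, 500-530 nm em); re-replication scored as rise in nuclei with elevated fluorescence intensity.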
# [7] = target: Tumor susceptibility gene 101 protein (Homo sapiens) (UniProt Q99816); assay: qHTS Validation Assay for Iinhibitors of HIV-1 Budding by Blocking the Interaction of PTAP/TSG101 (AID 485342; calls by dose curve)
# In short: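 Tsg101 binding domain (10 uM) with FITC-labeled PTAP peptide (50 nM) in HEPES pH 7.5 buffer, 20 min at r.t. with compounds. Binding measured by fluorescence polarization.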
# [8] = qHTS Validation Assay to Find Inhibitors of Chronic Active B-Cell Receptor Signaling (AID 485345; active means well fitted curve in the direction sought with a large enough effect in the main read-out, with a control signal flat, not every such curve was filed as active)
# In short: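 TMD8 ABC-DLBCL cells with dox-inducible green luciferase–IκBα fusion and red native luciferase; compounds 46 uM–3 nM, 4 h at 37C with doxycycline in 0.5% FBS IMDM. Green/red ratio normalized to basal and 10 uM MG-132.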
# [9] = target: Beta-2 adrenergic receptor (Homo sapiens) (UniProt P07550); assay: qHTS validation assay of beta-arrestin-biased ligands of beta2-adrenergic receptor (AID 485366)
# In short: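 Tango cells expressing recombinant beta2-AR and beta-arrestin with tTA-driven luciferase, in DMEM with 1% FBS. Compounds were titrated up to 46 microM for 18 hr at 37 degrees C. Luminescence was read 15 min after substrate; curves were fitted and class-assigned.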
# [10] = Quantitative high throughput screen for delayed death inhibitors of the malarial parasite plastid, 96 hour incubation (AID 488745); further: series mostly up to about 29 µM; nearly all actives have a fitted effect of over 70% in size
# In short: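 P. falciparum carrying an integrated firefly luciferase reporter, grown in erythrocytes (2% hematocrit, 0.1% parasitemia final) in RPMI 1640/0.5% Albumax, was exposed to compound for 96 h (two generations) at 37 C, 5% CO2. Luminescence decrease indicated growth inhibition.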
# [11] = Quantitative high throughput screen for delayed death inhibitors of the malarial parasite plastid, 48 hour incubation (AID 488752); further: nearly all actives have a fitted effect of over 65% in size
# In short: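 Erythrocytes infected with P. falciparum carrying an integrated firefly luciferase reporter (2% hematocrit, 0.1% parasitemia final) were exposed to compounds in RPMI 1640/0.5% Albumax for 48 h at 37 C, 5% CO2. Growth inhibition was scored as reduced luminescence.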
# [12] = target: Thioredoxin reductase 1, cytoplasmic (Rattus norvegicus) (UniProt O89049); assay: qHTS Assay for Substrates of Mammalian Selenoprotein Thioredoxin Reductase 1 (TrxR1) (AID 488772);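 further: NADPH fluorescence in the first read after selenite addition and not the 8 min delta; series mostly up to about 57 µM; a drop in NADPH fluorescence below the no-compound background marks a TrxR1 substrate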
# In short: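 Quantitative HTS in Tris-HCl buffer at pH 7.5 with EDTA and Tween-20, using rat TrxR1, 400 uM NADPH and 400 uM selenite (final). A fall in initial NADPH fluorescence relative to background marked substrate behaviour.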
# [13] = target: Thioredoxin reductase 1, cytoplasmic (Rattus norvegicus) (UniProt O89049); assay: qHTS Assay for Inhibitors of Mammalian Selenoprotein Thioredoxin Reductase 1 (TrxR1) (AID 488773); details: Potency: inhibition;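 further: drop in NADPH fluorescence over an 8 min run after selenite addition; series mostly up to about 57 µM; nearly all actives have a fitted effect of over 40% in size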
# In short: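 Steps: enzyme (90 nM) plus NADPH (400 uM final), 5 min at ~22 deg C; compound added, 15 min; selenite (400 uM final) added; fluorescence followed for 8 min. Concentration-response curves derived from the normalized delta values.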
# [14] = target: M-phase phosphoprotein 8 (Homo sapiens) (UniProt Q99549); assay: qHTS Validation Assay for Inhibitors for MPP8 Chromodomain Interactions with Methylated Histone Tails (AID 488949); further: nearly all actives have a fitted effect of over 55% in size; further: potency means the concentration at half of the fitted maximal effect
# In short: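 MPP8 (50 nM) was pre-bound to 50 nM biotinylated H3(1-18)K9me3 peptide in PBS pH 7.4 with 0.01% Tween-20. Compounds were then added for 30 min at room temperature, and complex disruption was read by AlphaScreen with streptavidin donor and nickel-chelate acceptor beads.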
# [15] = target: Chromobox protein homolog 1 (Homo sapiens) (UniProt P83916); assay: qHTS Validation Assay for Inhibitors of HP1-beta Chromodomain Interactions with Methylated Histone Tails (AID 488953); further: nearly all actives have a fitted effect of over 50% in size; further: potency means the concentration at half of the fitted maximal effect
# In short: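 HP1-beta (50 nM) was preincubated 30 min at room temperature with biotinylated H3(1-18)K9me3 peptide (50 nM) in PBS pH 7.4, 0.01% Tween-20, then with compounds 30 min. AlphaScreen signal was read after streptavidin donor/nickel chelate acceptor beads (10 ug/mL final).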
# [16] = target: Ubiquitin carboxyl-terminal hydrolase 2 (Homo sapiens) (UniProt O75604); assay: qHTS Validation Assay for Inhibitors of Ubiquitin-specific Protease USP2a Using CHOP2 as the Reporter (AID 463106); further: potency means the concentration at half of the fitted maximal effect
# In short: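 USP2 core (10nM final) was preincubated with compound for 30min at RT in 20mM Tris-HCl pH 8.0, 2mM CaCl2, 2mM beta-mercaptoethanol, 0.05% CHAPS. Ub-CHOP2 and reporter substrate (25nM each) were added, and fluorescence (Ex 485/Em 531nm) was read after 60min.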
# [17] = target: ATP-dependent 6-phosphofructokinase (Trypanosoma brucei brucei) (UniProt O15648); assay: qHTS Validation Assay to Find Inhibitors of T. brucei phosphofructokinase (AID 485368)
# In short: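 Activity was read as ADP production by luminescence (ADP-Glo) after 45 min at room temperature. The enzyme was 1.25nM PFK in 0.1M TEA pH 8.0 with 0.5 mM F6P, 0.1mM ATP and 5 mM MgCl2. Compounds were titrated up to 57 uM and % activity normalized to no-enzyme and full-enzyme controls.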
# [18] = target: DNA polymerase III PolC-type (Bacillus subtilis (strain 168)) (UniProt P13267); assay: qHTS Validation Assay for the Inhibitors of DNA Replication in Gram-Positive Bacteria (AID 485295); further: potency means the concentration at half of the fitted maximal effect
# In short: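 Reconstituted B. subtilis Pol III holoenzyme (PolC, beta clamp, SSB, primase) preincubated with compound, then M13Gori single-stranded circular template with dNTPs/NTPs added; room temperature reaction. Stopped with EDTA/PicoGreen; dsDNA fluorescence read, EDTA as full-inhibition control.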
# [19] = target: Flap endonuclease 1 (Homo sapiens) (UniProt P39748); assay: qHTS Validation Assay for the Inhibitors of Human Flap endonuclease 1 (FEN1) (AID 488816)
# In short: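 FEN1, dispensed as a 10 nM reagent, was preincubated with pin-transferred compounds for 15 min at room temperature before substrate was added (50 nM final). Plates were read at 0 and 15 min, and a four-parameter Hill equation was fitted to the concentration-response data.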
# Chain of Beta-2 adrenergic receptor (Homo sapiens) (P07550 whole entry, looked up): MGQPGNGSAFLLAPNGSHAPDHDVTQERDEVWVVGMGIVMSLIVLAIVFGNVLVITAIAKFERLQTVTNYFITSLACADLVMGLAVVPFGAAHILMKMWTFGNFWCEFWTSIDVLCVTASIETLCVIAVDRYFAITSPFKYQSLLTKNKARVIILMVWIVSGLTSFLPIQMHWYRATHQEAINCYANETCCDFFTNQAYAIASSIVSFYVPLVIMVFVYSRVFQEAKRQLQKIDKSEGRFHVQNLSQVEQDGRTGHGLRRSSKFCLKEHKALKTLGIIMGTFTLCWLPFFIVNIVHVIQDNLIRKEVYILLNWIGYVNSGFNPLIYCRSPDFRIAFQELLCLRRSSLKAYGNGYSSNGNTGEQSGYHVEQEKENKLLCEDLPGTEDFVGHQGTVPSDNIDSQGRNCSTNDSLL
# Chain of Chromobox protein homolog 1 (Homo sapiens) (P83916 whole entry, looked up): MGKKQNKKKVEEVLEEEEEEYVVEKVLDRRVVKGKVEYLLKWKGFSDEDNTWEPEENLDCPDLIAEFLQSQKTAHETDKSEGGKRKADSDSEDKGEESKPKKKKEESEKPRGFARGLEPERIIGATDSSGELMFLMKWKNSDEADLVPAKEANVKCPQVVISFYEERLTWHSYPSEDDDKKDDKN
# Chain of ATP-dependent 6-phosphofructokinase (Trypanosoma brucei brucei) (O15648 whole entry, looked up): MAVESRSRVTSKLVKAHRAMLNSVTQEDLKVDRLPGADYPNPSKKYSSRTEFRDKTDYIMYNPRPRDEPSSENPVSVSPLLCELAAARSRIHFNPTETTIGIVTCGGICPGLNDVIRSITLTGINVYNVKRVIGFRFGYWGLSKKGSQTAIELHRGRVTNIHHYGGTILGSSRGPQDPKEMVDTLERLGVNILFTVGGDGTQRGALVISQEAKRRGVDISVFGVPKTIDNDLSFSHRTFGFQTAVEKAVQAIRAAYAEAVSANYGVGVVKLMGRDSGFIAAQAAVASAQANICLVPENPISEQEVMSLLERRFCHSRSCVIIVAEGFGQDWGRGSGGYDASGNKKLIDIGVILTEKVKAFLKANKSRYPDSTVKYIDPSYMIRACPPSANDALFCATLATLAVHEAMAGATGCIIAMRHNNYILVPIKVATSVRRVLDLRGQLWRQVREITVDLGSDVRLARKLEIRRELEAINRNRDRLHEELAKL
# Chain of Tumor susceptibility gene 101 protein (Homo sapiens) (Q99816 whole entry, looked up, the tested form may be a part): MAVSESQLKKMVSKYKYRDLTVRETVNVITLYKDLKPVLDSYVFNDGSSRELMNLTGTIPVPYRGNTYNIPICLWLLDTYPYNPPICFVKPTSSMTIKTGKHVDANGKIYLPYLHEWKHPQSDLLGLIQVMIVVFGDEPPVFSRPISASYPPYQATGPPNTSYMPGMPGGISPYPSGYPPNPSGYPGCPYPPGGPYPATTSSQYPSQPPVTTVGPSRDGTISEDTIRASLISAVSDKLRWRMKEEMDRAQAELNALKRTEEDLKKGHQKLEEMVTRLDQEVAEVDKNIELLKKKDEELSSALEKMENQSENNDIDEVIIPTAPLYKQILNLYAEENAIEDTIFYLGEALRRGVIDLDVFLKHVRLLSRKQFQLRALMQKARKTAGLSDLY
# Chain of Ubiquitin carboxyl-terminal hydrolase 2 (Homo sapiens) (O75604 whole entry, looked up): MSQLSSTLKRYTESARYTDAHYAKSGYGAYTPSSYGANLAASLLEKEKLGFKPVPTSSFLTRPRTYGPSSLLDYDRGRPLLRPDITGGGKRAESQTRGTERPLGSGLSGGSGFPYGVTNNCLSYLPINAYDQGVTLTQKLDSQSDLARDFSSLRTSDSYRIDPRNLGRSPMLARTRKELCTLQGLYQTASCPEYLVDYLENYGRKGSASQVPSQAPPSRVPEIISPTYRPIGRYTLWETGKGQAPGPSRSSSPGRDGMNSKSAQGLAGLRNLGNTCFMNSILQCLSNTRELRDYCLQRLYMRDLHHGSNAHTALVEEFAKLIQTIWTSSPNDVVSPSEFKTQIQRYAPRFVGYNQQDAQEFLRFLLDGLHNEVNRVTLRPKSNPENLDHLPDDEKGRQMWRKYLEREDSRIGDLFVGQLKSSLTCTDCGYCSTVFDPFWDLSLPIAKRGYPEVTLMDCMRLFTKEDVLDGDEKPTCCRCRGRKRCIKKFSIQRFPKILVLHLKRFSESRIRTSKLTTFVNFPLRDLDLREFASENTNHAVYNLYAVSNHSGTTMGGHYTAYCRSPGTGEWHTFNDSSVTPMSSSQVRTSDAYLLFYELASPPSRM
# Chain of M-phase phosphoprotein 8 (Homo sapiens) (Q99549 whole entry, looked up): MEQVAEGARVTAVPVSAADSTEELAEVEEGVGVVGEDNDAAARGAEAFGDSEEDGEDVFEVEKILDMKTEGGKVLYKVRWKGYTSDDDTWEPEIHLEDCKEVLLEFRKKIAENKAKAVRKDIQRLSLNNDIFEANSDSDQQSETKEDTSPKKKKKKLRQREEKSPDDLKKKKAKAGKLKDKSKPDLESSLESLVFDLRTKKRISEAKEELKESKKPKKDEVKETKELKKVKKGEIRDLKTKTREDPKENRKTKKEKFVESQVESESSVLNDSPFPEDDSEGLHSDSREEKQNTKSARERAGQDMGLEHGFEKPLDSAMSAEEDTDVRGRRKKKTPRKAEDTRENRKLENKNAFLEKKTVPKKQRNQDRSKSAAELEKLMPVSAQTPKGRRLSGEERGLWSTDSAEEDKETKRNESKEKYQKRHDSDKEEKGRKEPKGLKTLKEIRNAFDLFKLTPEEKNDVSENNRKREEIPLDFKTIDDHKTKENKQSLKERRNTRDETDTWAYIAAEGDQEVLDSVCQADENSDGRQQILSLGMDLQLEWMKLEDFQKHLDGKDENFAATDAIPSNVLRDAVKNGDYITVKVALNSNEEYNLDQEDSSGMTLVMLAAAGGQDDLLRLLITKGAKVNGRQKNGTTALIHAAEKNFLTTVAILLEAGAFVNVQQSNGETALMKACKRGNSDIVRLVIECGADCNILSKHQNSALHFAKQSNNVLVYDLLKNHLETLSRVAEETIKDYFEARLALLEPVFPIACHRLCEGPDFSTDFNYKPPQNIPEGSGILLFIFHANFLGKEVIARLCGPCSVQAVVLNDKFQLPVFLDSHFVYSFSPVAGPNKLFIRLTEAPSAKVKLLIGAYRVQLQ
# Chain of DNA polymerase III PolC-type (Bacillus subtilis (strain 168)) (P13267 whole entry, looked up): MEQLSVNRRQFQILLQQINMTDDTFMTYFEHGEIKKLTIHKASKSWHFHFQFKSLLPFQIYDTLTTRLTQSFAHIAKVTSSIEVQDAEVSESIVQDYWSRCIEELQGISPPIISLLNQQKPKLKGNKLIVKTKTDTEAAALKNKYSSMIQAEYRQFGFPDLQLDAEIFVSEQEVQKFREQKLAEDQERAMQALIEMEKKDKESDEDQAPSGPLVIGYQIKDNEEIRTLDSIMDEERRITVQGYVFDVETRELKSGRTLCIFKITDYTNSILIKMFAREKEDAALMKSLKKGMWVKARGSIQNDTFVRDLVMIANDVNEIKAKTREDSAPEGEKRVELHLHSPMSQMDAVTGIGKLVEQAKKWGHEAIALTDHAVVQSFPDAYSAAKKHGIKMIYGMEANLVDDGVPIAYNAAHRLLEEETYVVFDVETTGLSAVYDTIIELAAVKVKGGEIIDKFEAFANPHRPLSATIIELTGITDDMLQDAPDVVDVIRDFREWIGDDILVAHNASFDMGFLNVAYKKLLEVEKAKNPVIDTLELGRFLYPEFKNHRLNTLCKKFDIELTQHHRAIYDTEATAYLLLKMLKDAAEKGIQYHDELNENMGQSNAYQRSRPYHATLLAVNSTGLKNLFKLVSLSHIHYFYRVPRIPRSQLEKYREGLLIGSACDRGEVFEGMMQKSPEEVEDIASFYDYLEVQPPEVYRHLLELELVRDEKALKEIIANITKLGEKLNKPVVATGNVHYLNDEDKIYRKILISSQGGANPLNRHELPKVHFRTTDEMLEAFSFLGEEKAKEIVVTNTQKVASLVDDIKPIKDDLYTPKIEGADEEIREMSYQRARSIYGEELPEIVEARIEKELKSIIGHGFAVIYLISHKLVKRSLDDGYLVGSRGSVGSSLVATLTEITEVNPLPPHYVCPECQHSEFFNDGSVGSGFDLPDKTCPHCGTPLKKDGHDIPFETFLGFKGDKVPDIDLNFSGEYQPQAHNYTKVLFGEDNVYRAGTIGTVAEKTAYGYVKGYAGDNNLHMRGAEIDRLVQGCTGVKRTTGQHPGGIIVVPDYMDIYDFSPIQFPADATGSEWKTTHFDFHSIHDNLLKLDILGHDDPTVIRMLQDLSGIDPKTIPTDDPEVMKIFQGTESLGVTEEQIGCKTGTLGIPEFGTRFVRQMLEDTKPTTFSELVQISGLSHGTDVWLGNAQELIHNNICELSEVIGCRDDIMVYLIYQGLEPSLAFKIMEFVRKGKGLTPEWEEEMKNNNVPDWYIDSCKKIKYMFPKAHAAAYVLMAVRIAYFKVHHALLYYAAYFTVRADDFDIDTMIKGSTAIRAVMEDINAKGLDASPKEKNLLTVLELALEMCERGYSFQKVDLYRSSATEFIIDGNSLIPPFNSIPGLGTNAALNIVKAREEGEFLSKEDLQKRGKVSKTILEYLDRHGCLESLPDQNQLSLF
# Chain of Flap endonuclease 1 (Homo sapiens) (P39748 whole entry, looked up): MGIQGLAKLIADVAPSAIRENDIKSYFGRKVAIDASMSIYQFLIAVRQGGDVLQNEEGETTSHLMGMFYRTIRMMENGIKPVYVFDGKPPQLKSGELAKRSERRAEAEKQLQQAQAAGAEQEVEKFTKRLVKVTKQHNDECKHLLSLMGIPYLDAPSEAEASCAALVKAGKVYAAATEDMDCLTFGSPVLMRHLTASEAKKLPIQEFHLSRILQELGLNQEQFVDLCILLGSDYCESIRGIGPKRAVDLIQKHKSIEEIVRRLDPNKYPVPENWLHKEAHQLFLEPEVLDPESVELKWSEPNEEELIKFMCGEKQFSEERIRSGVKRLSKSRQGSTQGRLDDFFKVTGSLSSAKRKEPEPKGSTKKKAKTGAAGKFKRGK
Compound,Potency [1],Potency [2],Potency [3],Potency [4],Potency [5],Potency [6],outcome [7],Potency [8],outcome [9],Potency [10],Potency [11],outcome [12],Potency [13],Potency [14],Potency [15],Potency [16],Potency [17],Potency [18],Potency [19]
O=C1CC[C@@]2(O)C3Cc4ccc(O)c5c4C2(CCN3CC2CC2)[C@H]1O5 (stereo partly specified),inactive,inactive,inactive,inactive,inactive,inactive,inactive,inactive,inactive,inactive,inactive,inactive,inactive,inactive,inactive,–,–,–,–
CC(C)(C)c1o[nH]c(=O)c1CC(N)C(=O)O (stereo unspecified),inactive,inactive,inactive,inactive,inactive,inactive,inactive,inactive,inactive,inactive,inactive,inactive,inactive,inactive,inactive,inactive,inactive,–,–
C[N+]1(C)CCN(c2ccccc2)CC1,inactive,inactive,inactive,inactive,inactive,inactive,inactive,–,inactive,inactive,inactive,inactive,inactive,inactive,–,–,–,inactive,–
CC(C)[C@@]1(NC(=O)[C@@H]2C[C@@H]3c4cccc5[nH]cc(c45)C[C@H]3N(C)C2)O[C@@]2(O)[C@@H]3CCCN3C(=O)[C@H](Cc3ccccc3)N2C1=O,inactive,inactive,inactive,inactive,–,–,inactive,inactive,inactive,–,–,inactive,–,inactive,–,–,inactive,inactive,inactive
CCCC[N+]1(C)C2CC(OC(=O)[C@H](CO)c3ccccc3)CC1C1OC12 (stereo partly specified),inactive,inactive,inactive,inactive,–,–,inactive,inactive,inactive,–,–,inactive,inactive,inactive,inactive,inactive,–,inactive,inactive
N#CCCN,inactive,inactive,inactive,inactive,–,–,inactive,inactive,inactive,–,–,inactive,–,inactive,inactive,inactive,inactive,inactive,inactive
OC1CCCCC1N1CCC(c2ccccc2)CC1 (stereo unspecified),inactive,inactive,inactive,inactive,–,inactive,inactive,inactive,inactive,inactive,–,inactive,–,inactive,inactive,–,inactive,–,inactive
CCCN(CCC)CCc1c[nH]c2ccc(C(N)=O)cc12,inactive,inactive,inactive,inactive,–,inactive,inactive,inactive,inactive,inactive,inactive,inactive,inactive,inactive,inactive,–,inactive,inactive,–
c1ccc2c(N3CCNCC3)cccc2c1,inactive,inactive,inactive,–,inactive,inactive,inactive,–,inactive,inactive,–,inactive,–,inactive,inactive,inactive,inactive,–,–
C[N+]1(C)CCc2cc3c(cc2[C@H]1[C@@H]1OC(=O)c2c1ccc1c2OCO1)OCO3,inactive,inactive,inactive,inactive,–,–,inactive,inactive,inactive,–,–,inactive,–,inactive,inactive,inactive,–,inactive,inactive
C[N+]1(C)C2CCC1CC(OC(=O)c1c[nH]c3ccccc13)C2 (stereo unspecified),inactive,inactive,inactive,inactive,–,14.1 µM (active),inactive,inactive,inactive,–,–,inactive,–,inactive and 8.44 µM (active),inactive,inactive,inactive,–,inactive
CN1CC[C@@]2(C)c3cc(OC(=O)Nc4ccccc4)ccc3N(C)[C@@H]12,inactive,inactive,inactive,inactive,–,–,inactive,–,inactive,–,–,inactive,inactive,inactive,–,inactive,–,inactive,inactive
N#C/C(=C/c1ccc(O)c(O)c1)C(N)=S,inactive,inactive,inactive,inactive,–,–,inactive,inactive,inactive,–,–,–,–,13.4 µM (active),12.6 µM (active),–,–,–,–
NC(Cc1cc(O)c(O)cc1O)C(=O)O (stereo unspecified),inactive,inactive,inactive,inactive,–,inactive,inactive,inactive,inactive,inactive,inactive,inactive,–,501 nM (active) and 474 nM (active),0.316 µM (active),656 nM (active),–,4.74 µM (active),–
CC(N)Cc1c[nH]c2ccc(OCc3cccs3)cc12 (stereo unspecified),inactive,inactive,13.1 µM (active),–,inactive,inactive,inactive,inactive,inactive,–,–,inactive,inactive,inactive,–,inactive,inactive,–,inactive
